# Laboratory results taken from PubChem BioAssay AID1259415 (National Center for Advancing Translational Sciences (NCATS), 2018).
# Where “and” joins values, the source holds several entries; their conditions need not be identical. Equal values may be shown once. In all, about 410,000 compounds went through this assay and about 18,000 (4.4%) were called active. Not shown: some 7% with an inconclusive outcome. Cut-off read from the data, not from the text of the source: active = activity change below about -60%; inconclusive = no clear call, values can overlap the other calls; inactive = above about -39%. What follows is part of a selection rich in actives, with near analogues and random picks from the rest. A structure can be active in one record and inactive in another.
# Assay: qHTS Assay for inhibitors of the human cytomegalovirus (HCMV)
# Conditions: HFF cells, HCMV-luciferase reporter, 72 h; at 57.5 µM; stronger effect = lower value
# From the text: NCGC Assay Overview: Infection with human cytomegalovirus (HCMV) continues to pose significant threats for pregnant women and immunocompromised hosts. HCMV causes serious morbidity and mortality in transplant recipients, and congenital HCMV is the leading infectious cause of mental retardation and deafness in children. In the 1990s, the annual costs associated with the disease burden of congenital CMV were estimated at around $2 billion. A HCMV vaccine is not available yet and HCMV therapies result in intolerable side effects and emergence of drug resistant viruses. […] Towards this goal we have developed and characterized a luciferase HCMV reporter that was initially used in 96 well plates and then optimized to 1536-well plates for utilization in screening of the MLSMR collection, the NGCG diversity collection and the NCGC Pharmaceutical Collection of approved and investigational drugs.
# NCGC Assay Protocol Summary:
# This is a cell-based assay for HCMV inhibition in HFFs cells. The screening used 2 compound doses and the HCMV-luciferase at MOI of 1 PFU/cell. Cells were treated and infected with HCMV. At 72 h post infection cell lysates were collected and luciferase activity was determined using the Glomax-Multi + Detection System (Promega, Madison, WI). Data were normalized to the controls for basal activity (buffer only) and known HCMV inhibitors Salinmoycin.
# 1536-well assay protocol for the assay:
# (1) Add 3 ul CMV/HFF cell culture. 1000 cells/well in DMEM nirmal media.
# (2) Incubate 16 hr at 37C.
# (3) Add 23 nl control compound, 10uM of Salinomycin.
# (4) Add 23 nl compounds in DMSO solution.
# (5) Add 3 ul CMV suspension. Final 1 puf/ul, Virus stock 2000pfu/ul
# (6) Incubate 72 hrs at 37C.
# (7) Add 4 ul OneGlo Luc Reagent.
# (8) Incubate 5 min at room temperature.
# % is set by controls: 0 for no effect and ±100 for the full control effect.
row,SMILES,"activity change, negative = inhibition"
1,COc1cccc(CNC(=O)CN2C(=O)CCc3cc(S(=O)(=O)N4CCOCC4)ccc32)c1,7.53% (inactive)
2,COCCNC(=O)c1ccc(-n2c(SCc3cccnc3)nc3ccccc3c2=O)cc1,-38.3% (inactive)
3,COc1ccccc1-c1cc2nc(C)c(CCC(=O)NC3CCCCC3)c(C)n2n1,-7.07% (inactive)
4,COC(=O)c1ccc(NC(=O)c2cccc3c2C(=O)N(C2CCCCC2)C3)cc1,12.9% (inactive)
5,Cc1cccc(-c2nnc(SCC(=O)N3CCCc4ccccc43)o2)c1,-13.3% (inactive)
6,COc1ccc(C(=O)COC(=O)CN2C(=O)C3CC=CCC3C2=O)c(OC)c1 (stereo not drawn),-5.28% (inactive)
7,COc1ccc(-c2cc(C(=O)Nc3sc4c(c3C(N)=O)CCCC4)no2)cc1,21.3% (inactive)
8,Cc1cccc(NC(=S)NCc2ccc3[nH]c4c(c3c2)CCCC4)c1,-72.9% (active)
9,Cn1cnc2c1c(=O)n(Cc1c(Cl)cccc1Cl)c(=O)n2C,-6.74% (inactive)
10,CCN(CC)P(=O)(Oc1cccc(C)c1)N(CC)CC,-101% (active)
11,CCC(C)CN1CCC(CO)(Cc2ccccc2Cl)CC1 (stereo not drawn),-7.29% (inactive)
12,CCn1c(=O)c(=O)n(CC)c2cc(N3CCCCC3)c(NC(=O)c3ccc(Cl)cc3)cc21,-11.3% (inactive)
13,COc1ccc(CNC(=O)Cn2nnc(-c3ccccc3F)n2)cc1,-0.694% (inactive)
14,Cc1cccc(OP(=O)(Nc2c(C)n(C)n(-c3ccccc3)c2=O)Oc2cccc(C)c2)c1,-36.3% (inactive)
15,O=C(COC(=O)CN1C(=O)C2CCCCC2C1=O)Nc1ccc(F)c(F)c1F (stereo not drawn),-3.46% (inactive)
16,CC1=C(C(=O)OCC(C)C)C(c2ccc(OCc3ccccc3)cc2)N2C(=O)CCSC2=N1 (stereo not drawn),14.9% (inactive)
17,Cc1cc2ccccc2n1CCNC(=O)c1ccc(F)cc1,0.319% (inactive)
18,CC(=O)N1CCC(C(=O)OCc2ccc(Cl)cc2)(c2ccccc2)CC1,7.78% (inactive)
19,C[C@@H]1CCCCO[C@H](CN(C)Cc2ccccc2)[C@@H](C)CN([C@H](C)CO)C(=O)c2cc(NS(=O)(=O)c3ccc(Cl)cc3)ccc2O1,-31.2% (inactive)
20,Cc1nn(-c2ccccc2)nc1C(=O)OCC(=O)N1CCCCC1C (stereo not drawn),37.5% (inactive)
21,COc1cc(NC(=O)c2cncc(-c3ccc(C#N)cc3)c2)cc(C(=O)Nc2cccc(C(F)(F)F)c2)c1,-78.9% (active) and -65.8% (active)

row,SMILES,"activity change, negative = inhibition"
1,CCCCCOC(=O)C1=C(C)Nc2nnnn2C1c1ccc(OC)c(OC)c1OC (stereo not drawn),13.7% (inactive)
2,Cc1cccc(-n2ccnc2SCC(=O)Nc2cccc3ccccc23)c1C,-0.357% (inactive)
3,COc1ccc(C(=O)C[n+]2ccc(N)c(C)c2C)cc1,-93.4% (active)
4,CN(C)c1ccc(NC(=O)CSc2nc(-c3ccco3)cc(C(F)(F)F)n2)cc1,13.1% (inactive)
5,Cc1ccc2cccc(NC(=O)C(C)Oc3ccc(C)c(C)c3)c2n1 (stereo not drawn),-3.68% (inactive)
6,CC1CCC2(CC1)N=C(c1ccccc1)C(=O)N2CC(=O)Nc1ccc(F)c(Cl)c1 (stereo not drawn),-96% (active)
7,CCn1cc(C(=O)N2CCN(c3cc(C)ccc3C)CC2)c(=O)c2cc(S(=O)(=O)N(C)C3CCCCC3)ccc21,10.1% (inactive)
8,COc1ccc2c(c1)C(=C(C#N)C#N)C(=O)N2CCc1ccccc1,32.5% (inactive)
9,CC[C@@H](C)[C@@H](C(=O)N1CCN(C(=O)OC(C)(C)C)CC1)n1cc(CCC(=O)O)nn1,14.7% (inactive)
10,O=C(CCn1nnc2ccccc21)OCC(=O)c1ccc([N+](=O)[O-])cc1,2.27% (inactive)
11,CSc1ccc(CCNC(=O)C2CCN(c3nnc(-n4cccc4)s3)CC2)cc1,-19.1% (inactive)
12,COc1ccc(Cl)cc1-n1c(CCC(=O)O)ccc1-c1ccc(C)cc1,10.6% (inactive)
13,COc1ccc(C2C(=O)N(C3CCCCCC3)CC(=O)N2CCc2ccc(Cl)cc2)cc1OC (stereo not drawn),-12.5% (inactive)
14,COc1ccc(N2C(=O)CCC(C(=O)N(C)C3CCCCC3)C2c2ccc(OC)c(OC)c2)cc1 (stereo not drawn),-12.4% (inactive)
15,Cc1oc2ncnc(N3CCCCC3)c2c1C(=O)N1CCN(c2cccc(Cl)c2)CC1,2.67% (inactive)
16,C=CS(=O)c1sc(Cl)c(N2CCOCC2)c1[N+](=O)[O-] (stereo not drawn),-29.1% (inactive)
17,CCOC(=O)c1cccc(NC(=O)C2CCN(c3ncnc4c3nc3n4CCCCC3)CC2)c1,4.29% (inactive)
18,O=C(COc1ccccc1)NCc1ccc2c(c1)CCN2C(=O)c1ccc(F)cc1,-6.87% (inactive)
19,CC(C)c1ccc(NC(=O)c2cc(S(=O)(=O)N3CCc4ccccc4C3)ccc2F)cc1,3.74% (inactive)
20,CCN(CC)CCNc1ncnc2c1cnn2-c1cc(Cl)ccc1C,-19.7% (inactive)
21,Cc1cc(C)n(C(=O)c2ccc(C)c(S(=O)(=O)N3CCOCC3)c2)n1,-11.1% (inactive)

row,SMILES,"activity change, negative = inhibition"
1,CCc1ccc(NC(=O)c2sc3nc4c(cc3c2N)CN(CC)CC4)cc1,-27.1% (inactive)
2,O=C(NC1CCCCC1)N1Cc2cc(N3CCCCC3)ccc2-n2nncc2C1,40.9% (inactive)
3,O=C(NCc1ccccc1)c1ccc2c(c1)nc1n2CCCCC1,27.3% (inactive)
4,CCC(=O)N1CCc2cc(Br)cc(S(=O)(=O)NCc3ccc(Cl)cc3)c21,-9.15% (inactive)
5,S=C(NCC1CCCO1)N1CCN(c2ccc(Cl)c(Cl)c2)CC1 (stereo not drawn),-86.4% (active)
6,O=c1[nH]c2ccccc2n1C1CCN(C(c2ccnc3ccccc23)c2nnnn2Cc2ccccc2)CC1 (stereo not drawn),-61.4% (active)
7,COc1ccc(-c2nc(C)c(CCNC(=O)c3ccc(C(F)(F)F)cc3)s2)cc1OC,14.8% (inactive)
8,N#Cc1cccc(NC(=O)CN2CCCCCC2)c1,-11.3% (inactive)
9,CC(C)(C)c1cc[n+](-c2[nH]c(=O)sc2/C=N/N=C(\[O-])c2ccccc2)cc1,-35.8% (inactive)
10,O=C(Cn1c[n+](CC(=O)c2ccc([N+](=O)[O-])cc2)cn1)c1ccc([N+](=O)[O-])cc1,-34.4% (inactive) and -92.6% (active)
11,CC1=Nc2cc(C(=O)N3CCC(C)CC3)ccc2Sc2ccc(Cl)cc21,-34.1% (inactive)
12,CC(C)C[C@H]1CN([C@@H](CC(C)C)CN2CCC[C@@H]2CN2C(=O)C(=O)NC[C@@H]2Cc2ccccc2)C(=O)C(=O)N1CCc1ccccc1,-63.2% (active)
13,CC1CC(C)CN(S(=O)(=O)c2ccc(C(=O)NN3CCOCC3)cc2)C1 (stereo not drawn),-27.9% (inactive)
14,Cc1cccc(N2CCN(C(=O)CCSCc3ccccc3F)CC2)c1C,11.2% (inactive)
15,Cc1ccc(F)cc1S(=O)(=O)N1CCC(c2nc3ccccc3s2)CC1,-23.3% (inactive)
16,CCC1NC(=O)c2cccnc2-n2c1nc1ccc(C)cc1c2=O (stereo not drawn),-2.47% (inactive)
17,Cc1c(CNC2CCCCC2)c(C(=O)O)c(C)n1Cc1cccc(Cl)c1,-85.4% (active)
18,Cc1nc2ccccc2nc1N/N=C/c1ccc(O)cc1O,-86.2% (active)
19,CC(C)Cn1c(=O)c2ccccc2n2c(-c3cccc(Cl)c3)nnc12,2.19% (inactive)
20,CCc1ccc(C(=O)CC2(O)C(=O)N(CCc3ccccc3)c3ccc(Br)cc32)cc1 (stereo not drawn),-104% (active)
21,O=C(CC1(O)C(=O)N(CN2CCOCC2)c2ccccc21)c1ccccc1 (stereo not drawn),23.8% (inactive)

row,SMILES,"activity change, negative = inhibition"
1,COc1ccc(OC)c(-c2noc(N3CCN(c4cc(Cl)ccc4C)CC3)n2)c1,-0.0922% (inactive)
2,CC(OC(=O)c1c(F)cccc1F)C(=O)NCCC1=CCCCC1 (stereo not drawn),20.1% (inactive)
3,CC(C)C[C@H]1CN([C@@H](Cc2ccccc2)CN2CCC[C@@H]2CN2C(=O)C(=O)NC[C@@H]2Cc2ccc(O)cc2)C(=O)C(=O)N1CCc1ccccc1,-26.7% (inactive)
4,CCOC(=O)c1c(NC(=O)/C(C#N)=C/c2ccccc2)sc2c1CCC2,2.23% (inactive)
5,Cc1cccc(CSc2nc3ccncc3n2CC(=O)N(C)C2CCCCC2)c1,19.5% (inactive)
6,Cc1cc(C(=O)COC(=O)c2cccs2)c(C)n1-c1c(C)n(C)n(-c2ccccc2)c1=O,-1.04% (inactive)
7,CCOC(=O)c1c(NC(=O)c2cc(-c3ccc(Cl)cc3)on2)sc2c1CCCC2,3.67% (inactive)
8,COc1ccc(NC(=O)C2=CC(c3ccc(OC)c(OC)c3)=NS(=O)(=O)N2C)cc1,-70.9% (active)
9,COc1ccc(CNC(=O)c2c[nH]c3c(OC)cc(OC)cc3c2=O)cc1,-39% (inactive)
10,COc1ccc(C2Sc3ccccc3NC3=C2C(=O)c2ccccc23)c(OC)c1OC (stereo not drawn),-74.4% (active)
11,C#Cc1cc(N2CCN(C(=O)c3ccoc3)CC2)n2nc(-c3cccc(Cl)c3)cc2n1,-102% (active)
12,CC(C)(CNC(=O)Cc1ccc(Cl)cc1Cl)N1CCOCC1,-8.38% (inactive)
13,CCOC(=O)CNC(=O)N1Cc2cc(N3CCCCC3)ccc2-n2nncc2C1,-62.1% (active)
14,COc1ccccc1CNC(=O)CCn1c(=O)c2ccccc2n(CC(=O)Nc2cccc(Cl)c2)c1=O,-39.6% (inactive)
15,COc1cccc(C(=O)NCC(=O)OCc2cc(=O)n3ccsc3n2)c1,8.23% (inactive)
16,Cc1ccc(C)c(Cn2c(C(=O)O)c(CNCc3cccs3)c3ccccc32)c1,-8.87% (inactive)
17,O=C(CCS(=O)(=O)c1cc(Br)cc2c1N(C(=O)C1CC1)CC2)Nc1ccc(C(F)(F)F)cc1,1.29% (inactive)
18,COc1ccccc1-c1cc(C(F)(F)F)nc(S(=O)(=O)CCCC(=O)Nc2cc(C)ccc2O)n1,7.44% (inactive)
19,COc1ccc(S(=O)(=O)N2CCN(c3ccc(F)cc3)CC2)cc1-c1noc(C)n1,-18.6% (inactive)
20,COC(=O)c1cc(NC(=O)c2nn(C)c(=O)c3ccccc23)cc(C(=O)OC)c1,-10.5% (inactive)
